Here are results for four compounds from PubChem BioAssay (EPA / NIEHS).

Read-out in assay [1]: Interferon-gamma inducible Protein 10 (IP10), CXCL10 (gene 3627)
The assay can be described thus: BSK_hDFCGF_IP10: BioMAP Diversity Plus: hDFCGF Assay for Interferon-gamma inducible Protein 10 (IP10) Biomarker Activity (AID 2283053). Particulars: primary human foreskin fibroblasts; actives raise or lower the signal. A digest of the protocol: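 Human foreskin fibroblast primary cells (hDFCGF system) were dosed with chemical and assayed at 24 h; IP-10 measured by ELISA. Activity fitted bidirectionally relative to DMSO negative control as baseline.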

Read-out in assay [2]: Urokinase-type plasminogen activator receptor (uPAR), PLAUR (gene 5329)
The assay can be described thus: BSK_CASM3C_uPAR: BioMAP Diversity Plus: CASM3C Assay for Urokinase-type plasminogen activator receptor (uPAR) Biomarker Activity (AID 2283054).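 Note: cell-surface uPAR protein level quantified by ELISA.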 Particulars: primary human coronary artery smooth muscle cells; actives raise or lower the signal.

Read-out in assay [3]: Vascular cell adhesion molecule 1 (VCAM1), VCAM1 (gene 7412)
In words: BSK_CASM3C_VCAM1: BioMAP Diversity Plus: CASM3C Assay for Vascular cell adhesion molecule 1 (VCAM1) Biomarker Activity (AID 2283055).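 Note: VCAM-1 protein level quantified by ELISA on the cells.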 The following applies: primary human coronary artery smooth muscle cells; actives raise or lower the signal.

Read-out in assay [4]: Collagen III, COL3A1 (gene 1281)
In words: BSK_hDFCGF_CollagenIII: BioMAP Diversity Plus: hDFCGF Assay for Collagen III Biomarker Activity (AID 2283056). The following applies: primary human foreskin fibroblasts; actives raise or lower the signal. A digest of the protocol: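 hDFCGF primary human dermal fibroblasts; 24 h chemical exposure; collagen III by ELISA; bidirectional curve fit vs DMSO baseline (gain or loss of signal).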

Read-out in assay [5]: Epidermal growth factor receptor (EGFR), EGFR (gene 1956)
The assay can be described thus: BSK_hDFCGF_EGFR: BioMAP Diversity Plus: hDFCGF Assay for Epidermal growth factor receptor (EGFR) Biomarker Activity (AID 2283057). The following applies: primary human foreskin fibroblasts; actives raise or lower the signal. A digest of the protocol:
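Primary human foreskin fibroblasts were exposed to compound for 24 h, after which cell-surface EGFR was quantified by ELISA. Activity was fitted bidirectionally against the DMSO negative control as baseline.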

Read-out in assay [6]: Interleukin-8 (IL8), CXCL8 (gene 3576)
The assay can be described thus: BSK_hDFCGF_IL8: BioMAP Diversity Plus: hDFCGF Assay for Interleukin-8 (IL8) Biomarker Activity (AID 2283058). Particulars: primary human foreskin fibroblasts; actives raise or lower the signal. A digest of the protocol: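 ELISA read-out of IL-8 from primary human foreskin fibroblast cultures taken 24 h after dosing; values are bidirectional fits relative to DMSO vehicle.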

A short description of assay [7]: BSK_hDFCGF_Proliferation: Cell Proliferation Assessment in the BioMAP Diversity Plus: hDFCGF Assay (AID 2283059).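 Note: curves fitted for both rise and fall of signal versus DMSO baseline.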 Particulars: primary human foreskin fibroblasts. Put shortly:
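This proliferation readout used SRB total-protein staining of human foreskin fibroblasts […], normalized to DMSO with bidirectional curve fitting.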

Read-out in assay [8]: Macrophage colony-stimulating factor (MCSF), CSF1 (gene 1435)
In words: BSK_hDFCGF_MCSF: BioMAP Diversity Plus: hDFCGF Assay for Macrophage colony-stimulating factor (MCSF) Biomarker Activity (AID 2283060). The following applies: primary human foreskin fibroblasts; actives raise or lower the signal. A digest of the protocol: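 ELISA read-out of M-CSF in human dermal foreskin fibroblast cultures, 24 h after chemical dosing; gain or loss of signal fitted bidirectionally relative to DMSO baseline.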

Assay [9] in a line: BSK_hDFCGF_SRB: Viability Assessment in the BioMAP Diversity Plus: hDFCGF Assay (AID 2283061).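 Note: cells exposed to compound for 24 h before the read.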 Particulars: primary human foreskin fibroblasts. Put shortly: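 Primary human foreskin fibroblasts; 24 h post-dose; fixed 10% TCA, stained 0.1% SRB, A560 read; total protein as overt cytotoxicity measure; curves fit bidirectionally vs DMSO control.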
Read-out in assay [10]: TIMP metallopeptidase inhibitor 1 (TIMP1), TIMP1 (gene 7076)
In words: BSK_hDFCGF_TIMP1: BioMAP Diversity Plus: hDFCGF Assay for TIMP metallopeptidase inhibitor 1 (TIMP1) Biomarker Activity (AID 2283062). The following applies: primary human foreskin fibroblasts; actives raise or lower the signal. Put shortly: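 ELISA readout of TIMP-1 from human dermal foreskin fibroblast cultures 24 h post-dosing. Curves were fitted in both directions against DMSO baseline, with SRB total-protein staining in parallel cultures as a cytotoxicity check.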

Read-out in assay [11]: Monokine induced gamma interferon (MIG), CXCL9 (gene 4283)
In words: BSK_hDFCGF_MIG: BioMAP Diversity Plus: hDFCGF Assay for Monokine induced gamma interferon (MIG) Biomarker Activity (AID 2283063). The following applies: primary human foreskin fibroblasts; actives raise or lower the signal. Put shortly: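 Fibroblasts (human foreskin, primary) dosed, 24 h, MIG by ELISA; fit bidirectional vs DMSO.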

Read-out in assay [12]: Matrix Metallopeptidase 1 (MMP1), MMP1 (gene 4312)
In words: BSK_hDFCGF_MMP1: BioMAP Diversity Plus: hDFCGF Assay for Matrix Metallopeptidase 1 (MMP1) Biomarker Activity (AID 2283064). The following applies: primary human foreskin fibroblasts; actives raise or lower the signal. A digest of the protocol:
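Primary human foreskin fibroblasts exposed to chemicals for 24 h; MMP1 measured by ELISA. Cytotoxicity tracked by SRB staining in parallel cultures; bidirectional fit relative to DMSO.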

Read-out in assay [13]: Vascular cell adhesion molecule 1 (VCAM1), VCAM1 (gene 7412)
In words: BSK_hDFCGF_VCAM1: BioMAP Diversity Plus: hDFCGF Assay for Vascular cell adhesion molecule 1 (VCAM1) Biomarker Activity (AID 2283065).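 For AC50: VCAM-1 protein level quantified by ELISA after 24 h chemical exposure.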 Particulars: primary human foreskin fibroblasts; actives raise or lower the signal. A digest of the protocol:
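ELISA read-out of VCAM-1 on human skin fibroblasts, 24 h post-dose; gain or loss of signal fitted bidirectionally against DMSO baseline.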

Read-out in assay [14]: Plasminogen activator inhibitor-1 (PAI1), SERPINE1 (gene 5054)
The assay can be described thus: BSK_hDFCGF_PAI1: BioMAP Diversity Plus: hDFCGF Assay for Plasminogen activator inhibitor-1 (PAI1) Biomarker Activity (AID 2283066). The following applies: primary human foreskin fibroblasts; actives raise or lower the signal. A digest of the protocol:
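Human foreskin fibroblasts in the hDFCGF system were dosed with compound for 24 h; PAI-1 was quantified by ELISA. Bidirectional curve fitting used DMSO as negative control and baseline.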

Read-out in assay [15]: Intercellular Adhesion Molecule 1 (ICAM1), ICAM1 (gene 3383)
The assay can be described thus: BSK_KF3CT_ICAM1: BioMAP Diversity Plus: KF3CT Assay for Intercellular Adhesion Molecule 1 (ICAM1) Biomarker Activity (AID 2283067). Particulars: primary human keratinocytes with fibroblasts; actives raise or lower the signal. A digest of the protocol: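 ELISA readout of ICAM-1; KF3CT human skin co-culture (keratinocytes + foreskin fibroblasts), 24 h post-dose; gain/loss fit vs DMSO baseline.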

Assay [16] is described as follows: BSK_KF3CT_SRB: Viability Assessment in the BioMAP Diversity Plus: KF3CT Assay (AID 2283069).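 Note: total protein by sulforhodamine B staining as a cytotoxicity measure; read 24 h after compound addition.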 Particulars: primary human keratinocytes with fibroblasts. Put shortly:
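Human keratinocyte and foreskin fibroblast co-culture exposed to chemical for 24 h. Total protein measured in parallel cultures by 0.1% sulforhodamine B staining after 10% TCA fixation, read at 560 nm; bidirectional fit relative to DMSO.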

Read-out in assay [17]: Interleukin-1 alpha (IL1a), IL1A (gene 3552)
The assay can be described thus: BSK_KF3CT_IL1a: BioMAP Diversity Plus: KF3CT Assay for Interleukin-1 alpha (IL1a) Biomarker Activity (AID 2283070). The following applies: primary human keratinocytes with fibroblasts; actives raise or lower the signal. Put shortly: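 Primary human keratinocyte plus foreskin fibroblast co-culture, dosed and measured at 24 h in 96-well plates. IL-1a level quantified by ELISA; bidirectional fit relative to DMSO.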

Read-out in assay [18]: TIMP metallopeptidase inhibitor 2 (TIMP2), TIMP2 (gene 7077)
The assay can be described thus: BSK_KF3CT_TIMP2: BioMAP Diversity Plus: KF3CT Assay for TIMP metallopeptidase inhibitor 2 (TIMP2) Biomarker Activity (AID 2283071). Particulars: primary human keratinocytes with fibroblasts; actives raise or lower the signal. A digest of the protocol: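 Human primary keratinocyte/foreskin fibroblast co-culture dosed with chemical and sampled at 24 h. TIMP-2 levels quantified by ELISA; bidirectional fitting against DMSO negative control as baseline.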

Read-out in assay [19]: Transforming growth factor beta 1 (TGFb1), TGFB1 (gene 7040)
In words: BSK_KF3CT_TGFb1: BioMAP Diversity Plus: KF3CT Assay for Transforming growth factor beta 1 (TGFb1) Biomarker Activity (AID 2283072). The following applies: primary human keratinocytes with fibroblasts; actives raise or lower the signal. Put shortly: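 Human keratinocyte plus foreskin fibroblast primary co-culture, dosed with chemical for 24 h. TGF-b1 quantified by ELISA. Activity fitted bidirectionally against DMSO negative control as baseline.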

Read-out in assay [20]: Interferon-gamma inducible Protein 10 (IP10), CXCL10 (gene 3627)
The assay can be described thus: BSK_KF3CT_IP10: BioMAP Diversity Plus: KF3CT Assay for Interferon-gamma inducible Protein 10 (IP10) Biomarker Activity (AID 2283068). The following applies: primary human keratinocytes with fibroblasts; actives raise or lower the signal. A digest of the protocol:
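Signal is secreted/surface IP-10 by ELISA in a human primary skin co-culture of keratinocytes and foreskin fibroblasts, taken 24 h post-dosing; DMSO served as negative control.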

Structures are written as SMILES. Several values for one entry are separate records, joined by “and”; a condition that tells them apart may be missing. Equal entries are not always repeated. More than one record can exist for a structure, and the calls need not agree. Activity calls are given as the source filed them. Rule for the calls: active = hit-call score of the fitted dose curve at least 0.9, where 1 is the maximum; inactive = score below 0.9.

In the case of `CC1COc2ccccc2N1C(=O)C(Cl)Cl` (stereo not given), the outcome in assay [1], in assay [5], in [6], in [8], in assay [10] and in assay [11] was inactive. Moreover, the outcome in [15], in [16], in [18] and in [19] was inactive. In addition, the AC50 was 7.08 µM (active) in assay [2]; 10.2 µM (active) in assay [3]; 0.0289 µM (active) in assay [4]; 8.61 µM (active) in [7]; 20 µM (active) in [9]; 20 µM (active) in [12]. In addition, the results for the AC50 in [13], in assay [14] and in [17] were 1.78 µM (active), 53.3 nM (active) and 0.629 µM (active), respectively.

Turning to `CC[Si](OC(C)=O)(OC(C)=O)OC(C)=O`, the outcome in assay [1], in assay [2], in assay [3], in [5], in [6] and in assay [7] was inactive. Moreover, the result in assay [8], in assay [9], in assay [10], in assay [11], in [12] and in [13] was inactive. For the same compound, the outcome in assay [14], in assay [15], in [20], in assay [16], in [17] and in [18] was inactive. The concentration at half-maximal activity (AC50) in [7] was 16.1 µM (active).

Turning to `CCC(=O)OCc1ccccc1`, the result in assay [1], in [2], in assay [3], in assay [4], in assay [5] and in assay [6] was inactive. For the same compound, the result in assay [7], in assay [8], in assay [9], in [10], in assay [11] and in [12] was inactive. Besides, the outcome in assay [13], in assay [14], in assay [15], in assay [20], in assay [16] and in assay [17] was inactive. In addition, in assay [18], the outcome was inactive.

Turning to `Cc1cc(C2(c3cc(C)c(O)cc3C)OS(=O)(=O)c3ccccc32)c(C)cc1O`, the outcome in [1], in assay [2], in [3], in assay [5], in assay [6] and in [7] was inactive. The result in [8], in assay [9], in assay [10], in assay [11], in assay [12] and in assay [13] was inactive. Further, the outcome in [15], in assay [20], in assay [16], in [17] and in assay [18] was inactive. In assay [14], the concentration at half-maximal activity (AC50) was 20 µM (active) and 4.95 µM (active).
